Laboratory results published in a collection of fitness landscapes (doi:10.1016/j.celrep.2020.107928).
In all, about 81,000 sequences were measured (“one-hybrid fitness for binding NBS DNA”: median about -0.1, highest 2% from about 0.36 on). This excerpt belongs to a sample that is enriched for the highest values.

B1: Caulobacter ParB omega fusion; a variant is named by its letters at X, in order, B8GW30 (parent)
chain: MESVVVGEPGMSEGRRGLGRGLSALLGEVDAAPAQAPGEQLGGSREAPIEILQRNPDQPRRTFREEDLEDLSNSIREKGVLQPILVRPSPDTAGEYQIVAGERAWRAAQRAGLKTVPIMVRELDDLAVLEIGIIENVQRADLNVLEEALSYKVLMEKFERTQENIAQTIGKSXSHVANXMRLLXLPDEVQSYLVSGELTAXHARAIAAAADPVALAKQIIEGGLSVRETEALARKAPNLSAGKSKGGRPPRVKDTDTQALESDLSSVLGLDVSIDHRGSTGTLTITYATLEQLDDLCNRLTRGI

Variants of: B1
Experiment: one-hybrid fitness for binding NBS DNA (the Noc-binding site; scaled: cognate 1, non-cognate 0); higher = stronger binding
Conditions: with NBS DNA site
Outline: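 Bacterial one-hybrid selection in E. coli USO rpoZ- hisB- pyrF- with a HIS3 reporter carrying the site 19 bp from the promoter, screening Caulobacter ParB libraries with four specificity codons randomised (NNS). Cells grew 48 hours at 37°C on M9-minus-histidine plus 0.1 mM IPTG and 5 mM 3-AT. Plasmids before and after selection were Illumina-sequenced, three replicate libraries pooled, and variants under 10 reads dropped. Fitness is the log change in variant-to-wild-type read ratio, rescaled to cognate 1, non-cognate 0.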

one-hybrid fitness for binding NBS DNA, 0.266:
QLER

one-hybrid fitness for binding NBS DNA, 0.599:
QCCR

one-hybrid fitness for binding NBS DNA, 0.292:
QNRT

one-hybrid fitness for binding NBS DNA, 0.248:
QTHC

one-hybrid fitness for binding NBS DNA, 0.648:
QTHT

one-hybrid fitness for binding NBS DNA, 0.668:
QLRT

one-hybrid fitness for binding NBS DNA, 0.335:
QIYT

one-hybrid fitness for binding NBS DNA, 0.452:
LRKR

one-hybrid fitness for binding NBS DNA, 0.373:
QRAK

one-hybrid fitness for binding NBS DNA, 0.33:
QLLT

one-hybrid fitness for binding NBS DNA, 0.478:
QLAR

one-hybrid fitness for binding NBS DNA, 0.234:
QHRD
QTHG

one-hybrid fitness for binding NBS DNA, 0.419:
QHHT

one-hybrid fitness for binding NBS DNA, 0.396:
QRSK

one-hybrid fitness for binding NBS DNA, 0.272:
QACS

one-hybrid fitness for binding NBS DNA, 0.483:
QLQR
LRRR

one-hybrid fitness for binding NBS DNA, 0.302:
QVFR

one-hybrid fitness for binding NBS DNA, 0.786:
QVKR

one-hybrid fitness for binding NBS DNA, 0.213:
QRIK

one-hybrid fitness for binding NBS DNA, 0.544:
RKSS

one-hybrid fitness for binding NBS DNA, 0.496:
QLGR

one-hybrid fitness for binding NBS DNA, 0.369:
GPRT

one-hybrid fitness for binding NBS DNA, 0.468:
QLCR

one-hybrid fitness for binding NBS DNA, 0.232:
QLPR

one-hybrid fitness for binding NBS DNA, 0.365:
QRQK

one-hybrid fitness for binding NBS DNA, 0.295:
QRFK

one-hybrid fitness for binding NBS DNA, 0.288:
QREA

one-hybrid fitness for binding NBS DNA, 0.212:
QMCY

one-hybrid fitness for binding NBS DNA, 0.429:
QSHT

one-hybrid fitness for binding NBS DNA, 0.588:
QRYA

one-hybrid fitness for binding NBS DNA, 0.347:
QSYT

one-hybrid fitness for binding NBS DNA, 0.377:
QVNS

one-hybrid fitness for binding NBS DNA, 0.488:
QRNK

one-hybrid fitness for binding NBS DNA, 0.355:
QLYT

one-hybrid fitness for binding NBS DNA, 0.239:
QRWK

one-hybrid fitness for binding NBS DNA, 0.305:
QVLR

one-hybrid fitness for binding NBS DNA, 0.519:
QLHR
QKCR

one-hybrid fitness for binding NBS DNA, 0.445:
QRGK

one-hybrid fitness for binding NBS DNA, 0.306:
QVYR

one-hybrid fitness for binding NBS DNA, 0.716:
QART

one-hybrid fitness for binding NBS DNA, 0.943:
QLRR

one-hybrid fitness for binding NBS DNA, 0.608:
QIRT

one-hybrid fitness for binding NBS DNA, 0.388:
QRCK

one-hybrid fitness for binding NBS DNA, 0.494:
QHRH

one-hybrid fitness for binding NBS DNA, 0.509:
QMCR

one-hybrid fitness for binding NBS DNA, 0.681:
QHRT

one-hybrid fitness for binding NBS DNA, 0.368:
QVQR

one-hybrid fitness for binding NBS DNA, 1.15:
QTKR

one-hybrid fitness for binding NBS DNA, 0.747:
QRRK
QKNR

one-hybrid fitness for binding NBS DNA, 0.437:
RSSS

one-hybrid fitness for binding NBS DNA, 0.321:
DTKR

one-hybrid fitness for binding NBS DNA, 0.201:
QHRP
QKNC

one-hybrid fitness for binding NBS DNA, 0.257:
HNMG

one-hybrid fitness for binding NBS DNA, 0.411:
RLSS

one-hybrid fitness for binding NBS DNA, 0.38:
QVSR

one-hybrid fitness for binding NBS DNA, 0.415:
QLLR

one-hybrid fitness for binding NBS DNA, 0.627:
QHRS

one-hybrid fitness for binding NBS DNA, 0.393:
QLHT

one-hybrid fitness for binding NBS DNA, 0.359:
QHYT

one-hybrid fitness for binding NBS DNA, 0.482:
QVRS

one-hybrid fitness for binding NBS DNA, 0.421:
RASS

one-hybrid fitness for binding NBS DNA, 0.436:
QVHR

one-hybrid fitness for binding NBS DNA, 0.432:
QRHK

one-hybrid fitness for binding NBS DNA, 0.464:
QLSR

one-hybrid fitness for binding NBS DNA, 0.322:
QAYT

one-hybrid fitness for binding NBS DNA, ≤ 0.2:
TTVS
YHRS
YKRY
IDDD
SRTS
TNTI
CWVC
RTKL
CLGT
QPYA
RATL
AQRI
VVMC
QSCK
QSHK
QCHK
QRPK
QCSK
QCCK
QSSK
YTTG
PILC
GPWT
TTST
PSAI
LWNA
QCGK
QREK
QCAK
QCNK
QRDK
QSGK
TYVS
MKIS
KICD
FCSG
FRQA
QSQK
QCQK
QNYT
QPRT
GCRT
QPYT
GPYT
VDRR
QPAL
PSKA
SGLS
RPAY
SNWT
PAIL
HYHS
FRPV
PPFR
QIPT
ALLT
QWRW
HELN
VNET
TDND
QYNF
HKPS
SLTE
AVAW
VQPA
YAHE
QHYH
SNPD
YDCG
IGGI
EAAG
QLSN
QLRD
QLSP
QLAP
CSWC
YYPG
WYCF
HGNS
FIMG
PPDN
GYQT
DTTS
TWKT
SACG
QLCD
QLLP
QLHP
QLHH
QLQD
QLLS
QLCP
QLQH
LLRD
RCWE
ILMW
QNKK
WACV
ARFF
YTQC
KEGR
VEDR
QLGN
QLGD
NTCV
LCVN
QIHN
QPHT
QIHK
QLHG
QFHT
NTKL
YMTV
HSGS
THQS
HCNT
MGAT
QHHY
QAHC
QWHT
QHHK
QAHF
QNHT
PYTI
TEKH
AHRE
QKNF
QKDF
SPCS
VPAP
YAMK
GQTK
INGE
QVRD
QVQS
QVQN
QVNN
QVND
QVDS
QVDR
SVQD
CSRY
EQAR
RYPY
WMPP
AHEF
GQCW
EIHG
GPST
VMSA
LYRR
GDTA
QVGP
QVSN
QVSD
QVAH
QVGD
GHLS
CPPV
SSGL
QAQG
VSSH
ELVL
DGRA
PHAM
TTRG
QVHN
QVKG
QVHD
SFPV
PNKV
CGYT
FDPN
SLHW
LRYR
LRDR
LRGN
TTRD
YFPL
PYKL
RLSD
RKSP
RPSS
RHSN
RKSN
RLSN
RHSP
TAMR
PIWS
TISQ
GDNM
KDTE
EWSR
APCT
RMSD
RMSH
RSSD
RASN
RASH
RSSP
LPKA
QSPH
HLSL
NDNR
NAKL
QILN
TTWI
SQRH
QPCR
QACH
QMCM
QKCM
QKCD
QECR

one-hybrid fitness for binding NBS DNA, 0.425:
QLYR
QIHT
QKDR

one-hybrid fitness for binding NBS DNA, 0.384:
QVAR

one-hybrid fitness for binding NBS DNA, 0.77:
QVRR

one-hybrid fitness for binding NBS DNA, 0.414:
QAHT

one-hybrid fitness for binding NBS DNA, 0.207:
LCKR
LRVR

one-hybrid fitness for binding NBS DNA, 0.202:
QVYS

one-hybrid fitness for binding NBS DNA, 0.522:
RCSS

one-hybrid fitness for binding NBS DNA, 0.723:
QSRT

one-hybrid fitness for binding NBS DNA, 0.857:
QCRT

one-hybrid fitness for binding NBS DNA, 0.558:
QTVR

one-hybrid fitness for binding NBS DNA, 0.329:
QLFR

one-hybrid fitness for binding NBS DNA, 0.381:
QRYK

one-hybrid fitness for binding NBS DNA, 0.551:
QCHT

one-hybrid fitness for binding NBS DNA, 0.255:
NTKR

one-hybrid fitness for binding NBS DNA, 0.465:
QVNR

one-hybrid fitness for binding NBS DNA, 0.439:
RMSS

one-hybrid fitness for binding NBS DNA, 0.285:
QVVR

one-hybrid fitness for binding NBS DNA, 0.324:
QHYS

one-hybrid fitness for binding NBS DNA, 0.294:
QLIR

one-hybrid fitness for binding NBS DNA, 0.426:
QVGR

one-hybrid fitness for binding NBS DNA, 0.231:
RFSS

one-hybrid fitness for binding NBS DNA, 0.503:
QCYT

one-hybrid fitness for binding NBS DNA, 0.352:
QALT

one-hybrid fitness for binding NBS DNA, 0.337:
QHLT

one-hybrid fitness for binding NBS DNA, 0.447:
QACR

one-hybrid fitness for binding NBS DNA, 0.438:
RHSS
